From the supplement of paper PMC9897528 come the findings set out here.

Values without a mark were called inactive.
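Further: conidia screened in RPMI 1640 medium under 5% CO2, growth read by spectrophotometer, medium with 0.5% DMSO serving as the untreated reference.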

This test deals with Scedosporium aurantiacum CBS 136046. In words: growth inhibition relative to DMSO control (OD600); higher = more antifungal activity, active = 80 or more; extreme values may be limits of the assay. Conditions: 5 µM; 72 h; 37 °C.
Consider `COc1ccc2c(c1OC)C(=O)OC2C1c2c(cc3c(c2OC)OCO3)CCN1C` (stereo not drawn), for which the growth inhibition is 14.1%. Take `O=C(NCCN1CCCCC1)c1cccc(C(F)(F)F)c1`: the growth inhibition was 10.1%.

In the case of `CCCCCCCCCN1C[C@@H](O)[C@H](O)[C@@H](O)[C@@H]1CO`, the growth inhibition is 13.7%.

With `COc1cc(Cc2cc(N)nc(N)n2)cc(OC)c1OC`, the growth inhibition was 11.7%.

With `O=C(Nc1ccccc1C(=O)O)c1cccc(Oc2ccccc2)c1`, the growth inhibition is 0.169%. Next, `O=C1CCC(N2C(=O)c3ccccc3C2=O)C(=O)N1` (stereo not drawn): 22.9%. As to `O=c1nc(N2CCN(CC3CCCCC3)CC2)sc2c([N+](=O)[O-])cc(C(F)(F)F)cc12`, the growth inhibition is 28.5%. For the compound `CCCCCCC1c2ccc(O)cc2Oc2cc(O)ccc21`, the growth inhibition is 4.47%. With `Nc1cnn(C2OC(CO)C(O)C2O)c(=O)n1` (stereo not drawn), the growth inhibition was 8.41%. Take `Oc1c(C(Nc2ccccn2)c2ccccc2)ccc2cccnc12` (stereo not drawn): the growth inhibition was 35.9%. Consider `CCc1nc(N)nc(N)c1C#CCc1ccccc1`, for which the growth inhibition is 30.8%. As to `NC(=O)c1cnccn1`, the growth inhibition was 1.73%. In the case of `NC(=S)N/N=C/c1ncccc1N` it was 23.2%; in that of `O=C(Nc1nnc(-c2ccccc2)o1)c1ccc(F)cc1`, 31.3%; in that of `Clc1ccc(Cn2c(CN3CCCC3)nc3ccccc32)cc1`, 15.5%. For `C=C(C)n1c(=O)n(Cc2ccccc2C)c2ccccc21`, the growth inhibition was 21.5%. Take `Cc1c(OCC(F)(F)F)ccnc1C[S+]([O-])c1nc2ccccc2[nH]1` (stereo not drawn): the growth inhibition is 39.8%.

In the case of `CC(C)Oc1ccc(-c2nc(-c3cccc4c3CC[C@@H]4NCCO)no2)cc1C#N`, the growth inhibition is 25.4%.
